Results filed as inconclusive are left out. Entries that show only a call come without a potency. Values without a mark were called inactive. Active and inactive are the calls of the source. Calls come from the whole dose curve; as a rule, active = well fitted inhibition curve with a large enough effect; inconclusive = small, poorly fitted or top-dose-only effect; inactive = no such curve, though single readings can be large or run the other way. Square brackets hold non-standard residues; d marks the D form. Peptide text beside a SMILES is read from it. * marks the point of attachment. Cbz = O=C(OCc1ccccc1)*; Nva = CCC[CH](N)C(=O)O
System: zebrafish Abcb4 (ABCB1 homolog)
Test: qHTS for characterization and localization of zebrafish homologs of the human ABCB1 multidrug transporter: ABCB4 transfected cells
Conditions: CellTiter-Glo viability luminescence, 72 h; series mostly up to 46.1 µM
Source text: The zebrafish has emerged as a potential model to study the blood-brain barrier (BBB) given its similarities with mammalian systems. However, little information has been available with regard to homologous ATP-binding cassette transporters expressed at the zebrafish BBB. Two transporters that are highly expressed at the human BBB are P-glycoprotein (P-gp, encoded by the ABCB1 gene) and ABCG2 (encoded by the ABCG2 gene). In this study, we focus on characterization of P-gp homologs in the zebrafish, which has two genes that are homologous to human ABCB1 - abcb4 and abcb5. We generated stably-transfected cell lines to determine their substrate specificities. […] Zebrafish abcb4 also colocalized with claudin 5 expression in brain endothelial cells.
A high-throughput screen was performed as previously described on empty vector transfected cells, P-gp-overexpressing MDR-19 cells and cells transfected with full-length zebrafish abcb4 (ZF Abcb4) or abcb5 (ZF Abcb5). Briefly, cells were plated into 1536-well plates at a density of 500 cells/well in 5 uL media. P-gp substrate compounds (approximately 90) selected from our previous study were then added at varying concentrations using a 1536-head pin tool (Kalypsis, San Diego, CA) and plates were incubated at 37C in 5% CO2 for 72 h. CellTiter-Glo reagent (Promega) was dispensed into the wells, incubated for 5 min and luminescence was read on a ViewLux instrument (Perkin-Elmer).
Cytotoxic compounds were defined as those that yielded a curve class of -1.1, -1.2, -2.1, -2.2, -2.3, or -2.4, a maximum response of >50% and an AC50 of < 10 uM. All compounds from screening analysis were tested in Vector (empty vector control), MDR-19 (P-gp overexpressing), zebrafish abcb4 (ZF Abcb4) and abcb5 (ZF Abcb5) expression cell lines.
1. Tobie D Lee, Olivia W Lee, Kyle R Brimacombe, Lu Chen, Rajarshi Guha, Sabrina Lusvarghi, Bethilehem G Tebase, Carleen Klumpp-Thomas, Robert W Robey, Suresh V Ambudkar, Min Shen, Michael M Gottesman, Matthew D Hall. A High-Throughput Screen of a Library of Therapeutics Identifies Cytotoxic Substrates of P-glycoprotein. Mol Pharmacol. 2019, Nov;96(5):629-640.

SMILES | Potency | activity change, negative = inhibition
CCS(=O)(=O)c1cccc(-c2cc(C(=O)NC3CCN(C)CC3)c(C)c3[nH]c4ncc(C)cc4c23)c1 | inactive | 
CC(NCc1ccc2c(c1)nc(NC(=O)c1ccc(-c3cn[nH]c3)s1)n2CC(C)(C)O)C(C)(C)C (stereo not given) | 6.62 µM (active) | 
CCC(C)C(=O)OC1CC(O)C23C4OCC5(C(O)CC2C1(C)C(O)O4)C3C(=O)C(O)C1(C)C(O)(c2ccoc2)CC2OC251 (stereo not given) | inactive | 
C#CCN(Cc1cc2c(=O)n(C)c(CN3CCN(C)CC3)nc2cc1Cl)c1ccc(C(=O)NCc2cccnc2)cc1 | inactive | 
COc1ccc(CC2C(=O)NC(C)C(=O)N(C)C3Cc4ccc(cc4)Oc4cc(ccc4OC4OC(CO)C(O)C(O)C4O)CC(C(=O)NC(C)C(=O)NC(C)C(=O)N2C)N(C)C3=O)cc1 (stereo not given) | inactive | 
O=C(NC1CC1)c1cccc(-c2ccc3c(NC(=O)C4CC4)n[nH]c3c2)c1 | inactive | 
O=C(NC1CCNCC1)c1[nH]ncc1NC(=O)c1c(Cl)cccc1Cl | inactive | 
CC1(C)CC(NC(=O)C(=O)Nc2ccc(Br)cc2)CC(C)(C)N1 | inactive | 
CC(C)C[C@H](NC(=O)[C@H](CCc1ccccc1)NC(=O)CN1CCOCC1)C(=O)N[C@@H](Cc1ccccc1)C(=O)N[C@@H](CC(C)C)C(=O)[C@@]1(C)CO1 | 2.35 µM (active) | 
CCn1c(-c2nonc2N)nc2c(C#CC(C)(C)O)ncc(OC[C@H]3CCCNC3)c21 | inactive | 
COC[C@H](NC(=O)c1cnc(C)s1)C(=O)N[C@@H](COC)C(=O)N[C@@H](Cc1ccccc1)C(=O)[C@@]1(C)CO1 | 0.935 µM (active) | 
CC1(C)CC[C@]2(C(=O)OC3OC(CO)C(O)C(O)C3O)CC[C@]3(C)C(=CCC4[C@@]5(C)CC[C@H](OC6OC(C(=O)O)C(O)C(O)C6O)C(CO)(CO)C5CC[C@]43C)[C@@H]2C1 (stereo not given in full) | inactive | 
Cc1[nH]c2ccccc2c1CCNCc1ccc(/C=C/C(=O)NO)cc1 | 2.96 µM (active) | 
CCN(CCCO)CCCOc1ccc2c(Nc3cc(CC(=O)Nc4cccc(F)c4)[nH]n3)ncnc2c1 | inactive | 
CC(=O)O[C@@H]1C[C@H](O)[C@@]23CO[C@@H](O)C1(C)[C@@H]2C[C@@H](O)[C@]1(C)[C@@H]3C(=O)[C@H](OC(C)=O)[C@@]2(C)[C@H](c3ccoc3)C[C@H]3O[C@]321 | 2.96 µM (active) | 
CC[n+]1c(-c2ccccc2)c2cc(N)ccc2c2ccc(N)cc21 | inactive | 
CCc1c(O)cc(O)c(C(=O)c2ccc(OCCN3CCOCC3)c(OC)c2)c1CC(=O)N(CCOC)CCOC | inactive | 
COc1cc2c(NC3CCN(C(C)C)CC3)nc(N3CCCN(C)CC3)nc2cc1OCCCN1CCCC1 | inactive | 
COCCn1c2c([n+](Cc3cnccn3)c1C)C(=O)c1ccccc1C2=O | inactive | 
CCCC(C=O)NC(=O)C(CC(C)C)NC(=O)C(CC(C)C)NC(=O)OCc1ccccc1 (stereo not drawn) (Cbz-Leu-Leu-[Nva]-aldehyde; configuration not given here) | 3.72 µM (active) | 

SMILES | Potency | activity change, negative = inhibition
C[C@@H]1O[C@@H](O[C@H]2[C@H](O)[C@@H](O)[C@H](O[C@H]3[C@H](O[C@H]4CC[C@@]5(C)C(=CC[C@@H]6C5CC[C@]5(C)[C@@H]7[C@H](C[C@@H]65)O[C@]5(CC[C@@](C)(CO[C@@H]6O[C@H](CO)[C@@H](O)[C@H](O)[C@H]6O)O5)[C@H]7C)C4)O[C@H](CO)[C@@H](O)[C@@H]3O)O[C@@H]2CO)[C@H](O)[C@H](O)[C@H]1O (stereo not given in full) | inactive | 
CO[C@H]1/C=C/C=C/C=C/C[C@H](OC(=O)[C@@H](C)NC(=O)C2CCCCC2)[C@H](C)[C@@H](O)/C(C)=C/CCc2cc(O)cc(c2)NC(=O)C1 | inactive | 
C[C@@]12O[C@@H](C[C@]1(O)CO)n1c3ccccc3c3c4c(c5c6ccccc6n2c5c31)CNC4=O | 5.26 µM (active) | 
CCN(CC)Cc1ccc(C(=O)N(CCc2ccccc2OC)[C@@H]2CCNC2)cc1 | inactive | 
C=C1CO[C@@]2(O[C@H]3CC4C5CC=C6C[C@@H](O)C[C@@H](O[C@@H]7OC[C@H](O)[C@H](O[C@@H]8OC[C@@H](O)[C@H](O)[C@H]8O)[C@H]7O[C@@H]7O[C@@H](C)[C@H](OC(C)=O)[C@@H](OC(C)=O)[C@H]7OC(C)=O)[C@]6(C)C5CC[C@]4(C)[C@@H]3[C@@H]2C)[C@@H](O)[C@H]1OC1OC(C)C(O)C(O)C1O (stereo not given in full) |  | 4.44% [at 8.96 µM]
CN(C)c1ccc(C(=C2C=CC(=[N+](C)C)C=C2)c2ccc(N(C)C)cc2)cc1 | 13.2 µM (active) | 
CCc1cccc(CC)c1NC(=O)N1Cc2[nH]nc(NC(=O)c3ccc(N4CCN(C)CC4)cc3)c2C1 | inactive | 
COc1cc(N2CCC(O)CC2)ccc1Nc1nc(Nc2ccccc2S(=O)(=O)C(C)C)c2[nH]cnc2n1 | inactive | 
Cc1cc(Nc2cc(N3CCN(C)CC3)nc(Sc3ccc(NC(=O)C4CC4)cc3)n2)n[nH]1 | inactive | 
CC(=O)C1(O)Cc2c(O)c3c(c(O)c2C(OC2CC(N)C(O)C(C)O2)C1)C(=O)c1c(O)cccc1C3=O (stereo not given) | 0.526 µM (active) | 
CCN1CCN(Cc2ccc(NC(=O)Nc3ccc(Oc4cc(NC)ncn4)cc3)cc2C(F)(F)F)CC1 | inactive | 
C=CCn1c(=O)c2cnc(Nc3ccc(N4CCN(C)CC4)cc3)nc2n1-c1cccc(C(C)(C)O)n1 | 4.18 µM (active) | 
CN(C)C/C=C/C(=O)Nc1cccc(C(=O)Nc2ccc(Nc3nccc(-c4cccnc4)n3)cc2)c1 | inactive | 
CC(C)(C)c1cnc(CSc2cnc(NC(=O)C3CCNCC3)s2)o1 | 38.2 µM (active) | 
Cc1ccc(-c2ncn(-c3ccc(Nc4nccc(-c5cccc(N6CCOCC6)c5)n4)cc3)n2)cn1 | 4.18 µM (active) | 
Cc1cc(N)c2ccccc2[n+]1CCCCCCCCCC[n+]1c(C)cc(N)c2ccccc21 | inactive | 
Cc1ccc(C(=O)N(CCCN)[C@@H](c2oc3cc(Cl)ccc3c(=O)c2Cc2ccccc2)C(C)C)cc1 | 20.9 µM (active) | 
CC(C)C[C@H](NC(=O)[C@@H](NC(=O)c1cccc(-c2ccccc2)n1)[C@@H](C)O)B(O)O | 0.662 µM (active) | 
COc1cc2c(NC3CCN(C(C)C)CC3)nc(N3CCCN(C)CC3)nc2cc1OCCOCCN(C)C | inactive | 
CC[C@@]1([C@@H]2O[C@@H]([C@H]3O[C@@](O)(CO)[C@H](C)C[C@@H]3C)C[C@@H]2C)CC[C@H]([C@]2(C)CC[C@]3(C[C@H](O)[C@@H](C)[C@@H]([C@@H](C)[C@@H](OC)[C@H](C)C(=O)O)O3)O2)O1 | 1.05 µM (active) | 
